# The source made the active and inactive calls. Rule for the calls: active = hit-call score of the fitted dose curve at least 0.9, where 1 is the maximum; inactive = score below 0.9.
# Assay: CCTE_Mundy_HCI_Cortical_Synap_Neur_Matur_CellBodySpotCount: CCTE's Synaptogenesis and Neurite Maturation Assay in rat cortical cells for Cell Body Spot Count, Mundy Lab (AID 2284223)
# Description: CCTE_Mundy_HCI_Cortical_Synap&Neurite_Matur is a multiplexed, cell-based-readout assay that uses rat primary cortical cells with measurements taken at 288.33 hours after chemical dosing in a microplate: 96-well plate.CCTE_Mundy_HCI_Cortical_Synap_Neur_Matur_CellBodySpotCount is one of eight components of the CCTE_Mundy_HCI_Cortical_Synap&Neurite_Matur assay. It measures synaptogenesis and neurite maturation related to number of cell body-associated synapses (synaptophysin puncta) per neuron using High Content Imaging of fluorescently labelled markers.[…] Using a type of morphology reporter, loss -of-signal activity can be used to understand developmental effects.
# Cells are plated onto 96 well plates and allowed 2 hr for attachment to the substrate. At days in vitro (DIV) 5, Cytosine Arabinoside (AraC) is added to arrest glial cell growth. Chemicals are dosed and a media change is performed at DIV 7 of differentiation and is continued through DIV 12 when the experiment is terminated. Cells are fixed with […] and Hoechst Dye. Cells are stained using Millipore Mouse anti-MAP2MAB3418 (1:800) and Millipore Rabbit anti-Synaptophysinsc-1750 (1:250) primary antibodies and Alexa Fluor-488 goat anti-mouse and AlexaFluor-546 goat anti-rabbit secondary antibodies to label neuronal cell nuclei, synapses and neurites. A Cellomics ArrayScan VTi HCS Reader is used for automated image acquisition and analysis of neurite outgrowth.
Compound,AC50,outcome
Cc1c(COC(=O)[C@@H]2[C@H](/C=C(\Cl)C(F)(F)F)C2(C)C)cccc1-c1ccccc1,3.12 µM (active),–
COP(=O)(OC)O/C(C)=C/C(=O)N(C)C,–,inactive
COP(=S)(OC)SCn1nnc2ccccc2c1=O,–,inactive
CCNC(=O)NC(=O)C(C#N)=NOC,–,inactive
CS(=O)(=O)c1ccc(C(=O)C2C(=O)CCCC2=O)c([N+](=O)[O-])c1,–,inactive
CN/C(=N\[N+](=O)[O-])NCc1cnc(Cl)s1,–,inactive
COC(=O)N(C(=O)N1CO[C@@]2(C(=O)OC)Cc3cc(Cl)ccc3C2=N1)c1ccc(OC(F)(F)F)cc1,–,inactive
CCOP(=O)(OCC)Oc1nc(Cl)c(Cl)cc1Cl,–,inactive
N#CN=C1SCCN1Cc1ccc(Cl)nc1,–,inactive
CC(C)(C)C(=O)C(Oc1ccc(Cl)cc1)n1cncn1 (stereo not drawn),–,inactive
CNC(=O)Oc1cccc2ccccc12,–,inactive
CO/N=C(/C1=NOCCO1)c1ccccc1Oc1ncnc(Oc2ccccc2Cl)c1F,3.26 µM (active),–
CCN(CC)c1nc(C)cc(OP(=S)(OC)OC)n1,–,inactive
O=C(Nc1ccccc1-c1ccc(Cl)cc1)c1cccnc1Cl,–,inactive
C=C(C)CN(CC)c1c([N+](=O)[O-])cc(C(F)(F)F)cc1[N+](=O)[O-],5.33 µM (active),–
CS(=O)(=O)c1cc(C(F)(F)F)ccc1C(=O)c1cnoc1C1CC1,–,inactive
CCSC(=O)N1CCCCCC1,–,inactive
CC1(C)C(C=C(Cl)Cl)C1C(=O)OC(C#N)c1cccc(Oc2ccccc2)c1 (stereo not drawn),–,inactive

# From PubChem BioAssay (EPA / NIEHS)
